CtBP-E1A blk: qHTS Assay for Inhibitors of the CtBP/E1A Interaction; 0.49% of 340,000 active; activity change, % (no concentration beside the values); AlphaScreen GST-E1A/His-CtBP binding, 1536-well; active compounds read low; in the data active means activity change below about -65%; inconclusive means mostly about -30% to -63%
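In 5 uL wells, 23 nL compound meets equimolar GST-E1A and His-CtBP (5X stock 125 nM each) for 2 h, 37 °C. Beads (5X, 50 ug/mL) then 1 h, 37 °C, dark.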
DT40 TDP1 no CPT: qHTS for Inhibitors of human tyrosyl-DNA phosphodiesterase 1 (TDP1): qHTS in cells in absence of CPT; DT40 Tdp1-/- hTDP1 cells, no CPT, ATP luminescence, 48 h; Potency, µM (doses to about 46.2 µM), for inactives: at the highest dose activity change, negative = growth inhibition, most hits filed as inhibitors; 15% of 420,000 active; AID 686978, 2013; further: potency means the concentration at half of the fitted maximal effect; nearly all actives have a fitted effect of over 55% in size
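Stably hTDP1-transfected Tdp1-null chicken DT40 cells were treated with library compounds minus camptothecin and grown for at least 48 hr at 37 °C, after which cellular ATP was quantified by luminescence.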
Six1-Eya2 blk: qHTS Assay for Inhibitors of the Six1/Eya2 Interaction. AlphaScreen GST-Six1/His-Eya2 binding, biochemical; active compounds read low. 0.56% of 360,000 active. Homeobox protein SIX1 (Homo sapiens) + Protein phosphatase EYA2 (Homo sapiens), …. activity change, % (test concentration not listed); in the data active means activity change below about -65%; inconclusive means mostly about -30% to -63%
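Compounds are tested against tagged Six1 and Eya2 proteins bridged by glutathione donor and nickel acceptor beads; after a one-hour incubation at 37 °C without light, AlphaScreen emission is recorded.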
TDP1 block: qHTS Assay for Inhibitors of Tyrosyl-DNA Phosphodiesterase (TDP1) | Tyrosyl-DNA phosphodiesterase 1 (Homo sapiens), Q9NUW8 | recombinant TDP1, AlphaScreen DNA substrate cleavage | Potency, µM (titrated, usually from 130 µM), for the others: at the top dose activity change, negative = inhibition, most hits filed as inhibitors | 0.28% of 350,000 active | AID 485290, 2010; further: potency means the concentration at half of the fitted maximal effect; nearly all actives have a fitted effect of over 40% in size
Target sequence (Q9NUW8 whole entry, looked up): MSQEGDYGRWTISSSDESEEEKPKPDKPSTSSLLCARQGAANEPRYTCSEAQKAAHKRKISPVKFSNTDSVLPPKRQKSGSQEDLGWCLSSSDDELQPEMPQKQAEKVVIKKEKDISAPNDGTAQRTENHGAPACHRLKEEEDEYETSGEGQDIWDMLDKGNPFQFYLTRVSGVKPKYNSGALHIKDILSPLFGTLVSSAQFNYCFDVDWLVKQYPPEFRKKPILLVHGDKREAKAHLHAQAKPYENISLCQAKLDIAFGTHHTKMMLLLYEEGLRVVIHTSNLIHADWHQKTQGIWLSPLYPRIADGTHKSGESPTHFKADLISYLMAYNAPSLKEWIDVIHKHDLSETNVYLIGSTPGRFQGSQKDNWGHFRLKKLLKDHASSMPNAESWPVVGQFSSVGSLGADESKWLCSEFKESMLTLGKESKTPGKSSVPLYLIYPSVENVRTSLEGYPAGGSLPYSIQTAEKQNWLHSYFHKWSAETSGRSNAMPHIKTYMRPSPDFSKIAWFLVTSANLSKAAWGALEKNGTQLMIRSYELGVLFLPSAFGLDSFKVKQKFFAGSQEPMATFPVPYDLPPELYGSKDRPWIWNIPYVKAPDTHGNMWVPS
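Recombinant human Tdp1 (E. coli-expressed, 1 nM final) preincubated with compounds 15 min at room temperature, then 5'-biotin/3'-phosphotyrosine-FITC DNA substrate (15 nM final) added for 5 min. AlphaScreen beads (10 ug/ml final) added 10 min; cleavage lowers signal.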
IL-1B inflam inh: qHTS for Inhibitors of Inflammasome Signaling: IL-1-beta AlphaLISA Primary Screen; THP-1 LPS/ATP IL-1B secretion, AlphaLISA, 16 h; active compounds read low; 4.7% of 360,000 active; activity change, % at 57.5 µM; AID 743279, 2014; in the data active means activity change below about -50%; inconclusive means mostly about -30% to -49%
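Secreted IL-1B measured by AlphaLISA bead assay after 16 h compound exposure of THP-1 cells; compounds (final up to 57.5 uM) added 1 h before LPS (250 ng/mL) and ATP (1.25 mM) stimulation; lower signal means less secretion.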
DT40 TDP1 CPT: qHTS for Inhibitors of human tyrosyl-DNA phosphodiesterase 1 (TDP1): qHTS in cells in presence of CPT; chicken DT40 Tdp1-/-;hTDP1 cells + 20 nM CPT, ATP luminescence, 48 h; Potency, µM (highest dose often 46.2 µM), without a hit: top-dose activity change, negative = growth inhibition, hits mostly inhibitors; 12% of 420,000 active; AID 686979, 2013; further: potency means the concentration at half of the fitted maximal effect; nearly all actives have a fitted effect of over 55% in size
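Chicken DT40 Tdp1-/- cells complemented with human TDP1, 400 cells/well, exposed to compounds plus 20 nM camptothecin for at least 48 h at 37 C; viability read as ATP content by CellTiter-Glo luminescence.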
* hit, by the source's call; i = inactive; ? = inconclusive; . = no result shown; ! = not active in a repeat; [ ] = another dose, or the depositor's remark. A selection: hits, their analogues and other compounds. The true share with any hit is near 18%. Unless noted, the call rests on the fitted dose curve; in most records, active means well fitted curve in the direction sought with a large enough effect; inconclusive means small, poorly fitted or top-dose-only effect, or another doubt; inactive means no such curve, though single readings can be large; an effect the other way counts as inactive or inconclusive. On the % scale 0 is the no-effect control and ±100 the full control effect.

SMILES	CtBP-E1A blk	DT40 TDP1 no CPT	Six1-Eya2 blk	TDP1 block	IL-1B inflam inh	DT40 TDP1 CPT
CCC[N+](CC#Cc1ccccc1)(CCC)CC(=O)OC	0.1	4.3%	-12.8	0.0%	28.0	?
O=C(NCC(c1cccs1)N1CCOCC1)c1cn(-c2ccccc2)nc1-c1ccccc1 (configuration not stated)	6.1	18.4µM*	0.0	1.8%	0.0	?
CCC(=O)Nc1ccc(S(=O)(=O)NC[C@H]2O[C@@H](n3cnc4c(=O)[nH]c(N)nc43)[C@H](O)[C@@H]2O)cc1	-3.2	21.4%	0.7	.	6.5	9.7%
Cc1cccc(NC(=O)c2nc[nH]c2C(=O)N[C@H](C)CO)c1	-2.1	3.1%	-1.7	.	-2.0	3.9%
Cc1cc(OC(C)C)nc(NCc2ccccc2)n1	28.8	13µM*	7.4	1.5%	4.4	?
COc1ccccc1CC1(C)C(=O)Nc2ccc(S(=O)(=O)NC3CCCCC3)cc21 (configuration not stated)	-11.1	?	9.4	.	-4.5	20.6µM*
CCCCC(=O)c1ccc(O)cc1O	5.4	?	11.4	.	0.9	1.1%
O=S1(=O)N=C(N/N=C/C=C/c2ccccc2)c2ccccc21	-18.6	5.8µM*	-11.8	6.9%	-4.2	?
CC(C)C[C@@H](CN1CCCC1CN1C(=S)NC[C@@H]1Cc1ccc(O)cc1)N1C[C@H](Cc2ccc(O)cc2)N(CC2CCCCCC2)C1=S (some centres not stated)	-12.2	8.2µM*	-8.1	.	-82.7*	14.6µM*
Cn1nnnc1NC(=O)c1ccccc1Cl	-3.5	0.4%	-4.2	5.7%	16.5	4.2%
Cc1ccc(/C=C/C(=O)Nc2cc(S(=O)(=O)N3CCOCC3)ccc2N2CCOCC2)cc1	7.7	-19.1%	4.6	-0.2%	-28.1	?
COc1ccccc1NC(=O)C(=O)N/N=C(\C)CC(=O)Nc1ccc(OCc2ccccc2)cc1	-1.9	?	0.0	9.8%	3.9	-26.4%
COC(=O)N1CCC2(CCCN(Cc3ccccc3)C2)CC1	.	-12.4%	.	.	.	19.4%
CC(=O)Nc1cc(O)c2nonc2c1O	.	0.708µM*	.	0.3%	.	0.631µM*
CC(=O)Nc1ccc(S(=O)(=O)N2CCN(c3nnnn3-c3ccccc3)CC2)cc1	-8.1	-11.8%	10.6	2.5%	-15.9	-11.9%
Cc1cc(N2CCCC2)c(F)cc1/C=C\[N+](=O)[O-]	5.9	?	6.1	-10.4%	-68.1*	23.1µM*
CCc1ccc(-n2nc3cc(C)c(NC(=O)c4cc(OC)cc(OC)c4)cc3n2)cc1	.	-15.7%	.	-1.9%	.	-5.5%
Cc1ccc(C)c(NC(=O)Cn2c(=O)n(Cc3ccco3)c(=O)c3oc4ccccc4c32)c1	.	10.3µM*	.	2.6%	.	16.4µM*
COc1cc(-c2noc(CCC(N)=O)n2)cc(OC)c1OC	.	.	.	0.0%	.	.
C=CCc1ccc(OCCOCCOc2cccc3ccc(C)nc23)c(OC)c1	-1.7	11.2µM*	-3.9	0.0%	-10.1	17.8µM*
COc1ccc(Cl)cc1NC(=O)c1ccc2c(SCC(=O)O)c3c(nc2c1)CCCC3	-0.4	29.5%	-0.4	3.1%	?	0.1%
c1ccc(-n2cc(CNCCc3cscn3)c(-c3ccc4c(c3)OCO4)n2)cc1	-9.5	23.1µM*	-7.7	-1.2%	-72.5*	?
COc1cccc(N/N=C(\C#N)S(=O)(=O)C(C)(C)C)c1	-2.9	-27.9%	27.9	5.0%	25.8	-18.1%
Cc1cnn(C(=S)NCc2ccco2)c1	-3.6	?	-8.2	-6.8%	1.4	18.4µM*
COc1ccc(CC(=O)OC(C)CN2CCOCC2)cc1 (configuration not stated)	9.4	2.0%	0.9	5.6%	0.0	12.2%
SMILES	CtBP-E1A blk	DT40 TDP1 no CPT	Six1-Eya2 blk	TDP1 block	IL-1B inflam inh	DT40 TDP1 CPT
COCCNc1nc(Oc2cncc(Cl)c2)c2sccc2n1	-1.2	?	-1.2	.	-27.0	?
COc1ccccc1C(=O)N1CCN(c2nc3cc(C)c(C)cc3cc2C#N)CC1	3.5	16.4µM*	15.9	2.7%	-67.1*	18.4µM*
CCOC(=O)c1c(N)ssc1=S	7.9	-21.2%	-4.0	4.2%	-18.7	-28.3%
CN(C)c1cccc(NC(=O)C2Cc3c(-c4ccccc4Oc4ccccc4)ccnc3O2)c1 (configuration not stated)	?	?	?	.	-27.2	?
O=C1C(Nc2ccccc2)=CC(c2ccc(Br)cc2)N1c1ccccc1 (configuration not stated)	.	-22.6%	.	.	.	?
COc1ccccc1C(=O)N1CCN(c2nc3cc(C)cc(C)c3cc2C#N)CC1	6.4	20.6µM*	4.6	.	-9.1	23.1µM*
Cc1ccc(-c2cnc(C(O)c3ccc(Cl)c(F)c3)[nH]2)cc1 (configuration not stated)	-23.4	?	-18.8	.	1.5	?
Cc1cccc(N2CCN(C(=O)c3sc4nc5n(c(=O)c4c3C)CCC5)CC2C)c1 (configuration not stated)	.	13µM*	.	1.3%	.	16.4µM*
C/C(=N\OCC(=O)Nc1ccccc1Br)c1cccs1	.	?	50.1	1.2%	-5.8	-24.4%
O=C(Cn1c(NCCCO)nc2ccccc21)c1ccc(Cl)cc1	.	?	11.1	.	-10.6	?
COc1ccc(N(CC(=O)N/N=C/c2cccnc2)S(=O)(=O)c2ccc(C)cc2)cc1OC	-4.3	-15.5%	-15.3	5.0%	i	-12.4%
CCCn1c(=O)c2sccc2n2c(CCCC(=O)Nc3cccc(CC)c3)nnc12	.	?	.	0.0%	.	23.1µM*
CC(=O)CCSc1ncnc2sc(-c3ccccc3)cc12	-13.7	?	-16.4	1.9%	-90.9*	?
Cn1c(=O)c2c(nc(CN3CCN(Cc4ccccc4)CC3)n2Cc2cccc(Cl)c2)n(C)c1=O	-12.6	16.4µM*	1.0	4.1%	-20.1	23.1µM*
CC(=O)Nc1cccc(-c2csc(Nc3ccc(C)cn3)n2)c1	-7.0	?	0.5	3.0%	-100.3*	-28.5%
COc1ccccc1N1CCN(C(=O)Nc2ccc([N+](=O)[O-])cc2)CC1	-5.6	16.4µM*	2.0	3.5%	-13.8	?
Cc1cnc(C(=O)OCC(=O)Nc2ccc(Oc3ccccc3)cc2)cn1	7.0	-7.8%	-1.4	11.4%	4.3	-2.0%
COc1ccc(CNC(=O)CCNS(=O)(=O)c2ccc3c(c2)oc(=O)n3C)cc1	.	-24.4%	4.9	1.7%	21.4	-3.5%

High-throughput results deposited in PubChem by National Center for Advancing Translational Sciences (NCATS).
